Sampled rows, rich in hits. Any-hit rate of the full collection: about 0.83%.
GLS inh: inhibitors of human glutaminase (GLS); O94925; GLS enzymatic activity, qHTS titration; Potency, µM (series often up to 45.5 µM), hits mostly inhibitors; 410,000 tested, 0.21% active; active = well fitted inhibition curve with a large enough effect; inconclusive = small, poorly fitted or top-dose-only effect, or another doubt; inactive = no such curve, though single readings can be large or run the other way
Target sequence (O94925 whole entry, looked up): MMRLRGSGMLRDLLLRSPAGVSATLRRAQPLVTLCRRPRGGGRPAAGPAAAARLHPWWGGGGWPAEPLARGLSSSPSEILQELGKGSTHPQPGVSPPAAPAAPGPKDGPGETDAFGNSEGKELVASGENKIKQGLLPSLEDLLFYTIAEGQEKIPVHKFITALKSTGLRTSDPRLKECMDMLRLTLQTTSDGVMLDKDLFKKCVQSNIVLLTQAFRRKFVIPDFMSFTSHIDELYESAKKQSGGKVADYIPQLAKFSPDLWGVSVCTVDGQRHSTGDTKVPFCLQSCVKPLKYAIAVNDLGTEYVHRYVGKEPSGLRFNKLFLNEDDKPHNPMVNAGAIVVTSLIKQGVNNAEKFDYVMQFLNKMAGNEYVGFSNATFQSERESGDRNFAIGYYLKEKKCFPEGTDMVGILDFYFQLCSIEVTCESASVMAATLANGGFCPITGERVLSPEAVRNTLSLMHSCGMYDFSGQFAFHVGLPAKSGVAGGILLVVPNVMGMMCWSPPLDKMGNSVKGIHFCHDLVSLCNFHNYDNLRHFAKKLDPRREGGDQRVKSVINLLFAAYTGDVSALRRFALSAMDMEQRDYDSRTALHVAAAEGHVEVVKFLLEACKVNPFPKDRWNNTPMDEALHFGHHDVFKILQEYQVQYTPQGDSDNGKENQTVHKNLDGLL
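Enzyme dispensed in phosphate buffer (45 mM, pH 8.2, 0.02% Tween-20), compounds pinned in, then 1 mM L-glutamine solution and the glutamate oxidase–HRP–Amplex Red mix added; fluorescence read immediately and again after 30 min at room temperature.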
CXXC DNA block: MLL CXXC-DNA interaction inhibition. MLL-CXXC / FITC-HOXA9 DNA fluorescence polarization. Potency, µM (highest dose often 115 µM), usual class: inhibitors. 290,000 tested, 0.037% active. AID 2662; active = well fitted inhibition curve with a large enough effect in the polarisation, with a control signal flat, not every such curve was filed as active; inconclusive = small, poorly fitted or top-dose-only effect, or effect the other way, or a change in a side signal; inactive = no such curve, though single readings can be large or run the other way; the % refers to the polarisation
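Steps: dispense CXXC domain solution (7 uM) → pin compounds or unlabeled HOX-A9 DNA control → 5 min ambient → add FLSN-HOX-A9 solution (50 nM) → spin → 30 min ambient → fluorescence polarization. Tris pH 7.5/NaCl/DTT/BSA buffer.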
Menin-MLL FL inh: menin-MLL binding inhibition, fluorescein peptide. Fluorescence polarization, fluorescein-MLL peptide displacement from menin. FP activity change, % at 61.4 µM. 290,000 tested, under 10 active; active = well fitted curve in the direction sought with a large enough effect in the polarisation, not every such curve was filed as active; inconclusive = small, poorly fitted or top-dose-only effect, or effect the other way, or a change in a side signal; inactive = no such curve, though single readings can be large or run the other way; the % refers to the polarisation
CtBP-E1A blk: inhibitors of CtBP/E1A interaction; AlphaScreen GST-E1A/His-CtBP binding, 1536-well; active compounds read low; activity change, % (concentration not given with the values); 340,000 tested, 0.49% active; AID 651724
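AlphaScreen with 125 nM GST-E1A and 125 nM His-CtBP (5X stocks) in Tris pH 8.0, 300 mM NaCl, BSA, Tween 20, TCEP. Compounds preincubated 2 h at 37 deg C, then glutathione donor/nickel acceptor beads added for 1 h at 37 deg C in dark.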
Menin MLL FP TR: displaces Texas Red mutant MLL peptide from human menin. Menin + Texas Red MLL mutant peptide, fluorescence polarization. 270,000 tested, 0.23% active. Potency, µM (highest dose often 61.6 µM), usual class: inhibitors. AID 1768; active = well fitted inhibition curve with a large enough effect in the polarisation, with a control signal flat, not every such curve was filed as active; inconclusive = small, poorly fitted or top-dose-only effect, or effect the other way, or a change in a side signal; inactive = no such curve, though single readings can be large or run the other way; the % refers to the polarisation
Six1-Eya2 blk: inhibitors of human Six1/Eya2 interaction | AID 651725 | AlphaScreen GST-Six1/His-Eya2 binding, biochemical; active compounds read low | activity change, % (test concentration not listed) | 360,000 tested, 0.56% active | Q15475+O00167
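Compounds are tested against tagged Six1 and Eya2 proteins bridged by glutathione donor and nickel acceptor beads; after a one-hour incubation at 37 °C without light, AlphaScreen emission is recorded.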
Numbers stand for hits; – = inactive; ? = inconclusive; · = no result given. Cut-off read from the data, not from the text of the source, unless noted: active = activity change below about -65%; inconclusive = mostly about -30% to -63%; inactive = weaker than that.

SMILES | GLS inh | CXXC DNA block | Menin-MLL FL inh | CtBP-E1A blk | Menin MLL FP TR | Six1-Eya2 blk
O=[N+]([O-])c1ccc(O)c(-c2nn[nH]n2)c1 | ? | – | – | -94.1 | ? | -92.0
O=C1C(Cl)=C(NC(=O)c2ccccc2)C(=O)C(Cl)=C1NC(=O)c1ccccc1 | ? | ? | · | – | · | -73
COCCCNC(=O)/C(C#N)=C/c1ccc(OCC(=O)O)c(OC)c1 | 10µM | – | – | – | – | ?
O=C(NNc1ccc(Cl)cc1)c1c(F)cccc1Cl | ? | – | – | – | · | –
COC(=O)c1ccc(OC(=O)/C=C/c2ccco2)cc1 | – | – | – | -93 | – | -85
COc1cccc(/C=N/n2c(-c3n[nH]c4c3CCC4)n[nH]c2=S)c1O | – | – | – | ? | – | ?
Cc1c(CCC(=O)O)c(=O)oc2c(C)c3occ(-c4ccc(Br)cc4)c3cc12 | – | – | – | -84 | – | -85
O=C(Nc1ccc2c(c1)OCCO2)c1ccccc1Cl | – | · | · | – | · | –
Cc1nc2c(=O)[nH]c(=S)[nH]c2[nH]c1=O | 6.3µM | · | · | – | · | -66
Nc1c(O)ccc2c1C(=O)c1ccccc1C2=O | – | – | – | ? | ? | -74
COc1ccccc1N1C(=O)C2CC(C)=C(C)CC2C1=O (centres undefined) | – | – | – | – | – | –
Cc1ccc(-n2c(=O)[nH]c3sc4c(c3c2=O)CCCC4)cc1 | – | · | · | · | · | ·
COC(=O)C1=C(C(=O)OC)SC(=C2C(=S)C(C)(C)N(C(=O)C3CC3)c3ccccc32)S1 | – | – | – | -80.4 | ? | -76.9
COC(=O)c1sc(=S)sc1C(=O)OC | – | ? | – | – | – | -89
O=C(O)C1Nc2c(C(=O)N3CCOCC3)cccc2C2C=CCC12 (centres undefined) | 2.5µM | – | ? | – | ? | -74
C#C[C@]1(OC(C)=O)CC[C@H]2[C@@H]3CCC4=C/C(=N/O)CC[C@@H]4[C@H]3CC[C@@]21CC | – | – | – | · | – | ·
COc1ccc(NC(=O)Cn2nc(C)c3nn(-c4ccc(Cl)cc4)c(C)c3c2=O)cc1 | – | · | · | · | · | ·
O=C(N/N=C/C=C\c1ccccc1)c1cnccn1 | – | – | – | – | – | –
Cc1cc(=O)c2c(O)cc(O)c(C)c2o1 | · | · | – | · | – | ·
COC(=O)N/N=C\c1c(C)[nH]n(-c2ccccc2)c1=O | – | – | – | – | – | –
COc1cc(N(C)C)ccc1C=c1c2ccccc2n2c1cc(-c1ccccc1)[n+]2C | ? | · | · | -80 | · | -80
O=C(Nc1nc(-c2ccccn2)cs1)c1cc(S(=O)(=O)N2CCOCC2)ccc1F | – | · | · | ? | · | -90
Oc1ccccc1N=Nc1ccccc1O | – | – | – | · | ? | -86.0
COc1ccc2[nH]cc(CCNc3cc(-c4ccccc4C(F)(F)F)ncn3)c2c1 | · | · | – | · | – | ·
COc1cc2[nH]c(=S)nc(NCc3cccc(Cl)c3)c2cc1OC | – | – | – | · | – | ?
SMILES | GLS inh | CXXC DNA block | Menin-MLL FL inh | CtBP-E1A blk | Menin MLL FP TR | Six1-Eya2 blk
Oc1[nH]c2ccccc2c1N=Nc1ccccn1 | – | · | · | – | · | –
O=C(N/N=C/c1ccc(Sc2ccccn2)o1)c1cc2ccccc2cc1O | – | – | – | – | ? | –
Cc1ccc(CNc2ccc(O)cc2)cc1 | · | · | – | ? | 18µM | –
c1cc(N2CCCCC2)nc(N2CCCCC2)n1 | – | · | · | – | · | –
Cc1ccccc1NC(=O)Cn1c(=O)n(Cc2ccc3c(c2)OCO3)c(=O)c2ccc(C(=O)NC3CCCCC3)cc21 | – | · | · | · | · | ·
CC(NNC(=S)N1CCN(c2ccccn2)CC1)c1nccc2ccccc12 (centres undefined) | – | · | · | – | · | -92
CC(C)(C)c1csc(NNC(=O)c2ccc(Br)cc2)n1 | 5.01µM | – | – | – | – | –
COc1cccc(C(NC(C)=O)c2ccc3cccnc3c2O)c1 (centres undefined) | – | – | – | -91.3 | – | -66.8
O=CC(O)C1OC(=O)C(O)C1O (centres undefined) | 11µM | · | · | – | · | ?
O=C(Nc1ccccc1)c1ccc(NC(=O)C2CC2)cc1 | – | – | – | – | – | –
NS(=O)(=O)c1ccc(NCc2c(F)cccc2Cl)cc1 | – | – | – | – | – | –
CC(=O)N/N=C/c1c(C)[nH]n(-c2ccccc2)c1=O | – | – | – | -67.6 | – | -73.3
CCCCN1C(=O)C(=O)N(CC(=O)Nc2ccccc2C(=O)OCC)C1=O | – | ? | – | -97.7 | – | –
O=C(N/N=C/C(Br)=C/c1ccccc1)c1cnccn1 | – | – | – | ? | · | -82
O=C(NNC(=S)NC(=O)c1ccccc1[N+](=O)[O-])c1ccccc1[N+](=O)[O-] | – | – | – | – | – | –
COc1cc(/C=C(\C#N)c2[nH]nc(N)c2C#N)cc(OC)c1O | 10µM | – | ? | -67 | ? | ?

Source: PubChem BioAssay
